# Measured values as given in the supplement of paper PMC10338343.
# ± gives the standard deviation.
# Tested on: EfPiwi piRISC loaded with L1MC piRNA (26 nt)
# Experiment: pre-steady-state target cleavage rate (min^-1); auxiliary factor: 500 nM Ephydatia muelleri Gtsf1; guide: L1MC piRNA 5'p-UAACUAAAUACUAUGCAAGCUGUAGG; MIWI and MILI are mouse PIWI proteins and EfPiwi is from a freshwater sponge; tags in brackets are library labels; higher = faster piRNA-guided slicing of the target
# Method: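 Cleave-'n-Seq: a library of target RNAs (target site in constant flanks) at […] was incubated with 1 nM active freshwater sponge Ephydatia fluviatilis Piwi piRISC (synthetic 5'-monophosphorylated piRNA guide) with or without 500 nM EmGtsf1 at 33 °C for 1 min to 16 h. Uncleaved targets were sequenced and the pooled three trials fitted to a burst-and-steady-state model to give the pre-steady-state cleavage rate (min^-1). Sequence is the target site only. Fits with R² ≤ 0 are excluded.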
row,Sequence,pre-steady-state target cleavage rate
1,UCCUGGAACAGCUUGCAUAUUAUUUAGUUA,0.0169 ± 0.0055
2,UCCUGCUACGAGCUUGCAUAGUAUUUAGUUA,0.00866 ± 0.0022
3,UCCUGGUAGUGCUUGCAUAGUAUUUAGUAA,0.00326 ± 0.0024
4,UCCUGGAACAGCAUGCAUAGUAUUUAGUUA,0.0466 ± 0.011
5,UCCUGGAUGUCGAACGAUACAUUUUAGUUA,< 0.0001
6,UCCUCCUACAGCUUGCAUAGUAAUUACUUA,0.005 ± 0.0027
7,UCCUCCUACAGGUUCCAUAGUAUUUAGUUA,0.0023 ± 0.0012
8,UCCUGCUUGUGCUUGCAUAGUAUUUAGUUA,0.00618 ± 0.0027
9,UCCUGGAUCAGGUUGCAUAGUAAUUAGUUA,0.012 ± 0.005
10,UCCUGGAUGUCCUUGCAUACUAUUUAGUUA,0.00333 ± 0.0024
11,UCCUGGUACAGGCUUGCAUAGUAUUUAGUUA,0.00759 ± 0.0028
12,UCCUGGAUGUGCUUGCACAGUAUUUAGUUA,0.00686 ± 0.0028
13,UCCUGCUACAGCUUCGCAUAGUAUUUAGUUA,0.0225 ± 0.0071
14,UCCUGGAUGUCGAACCAUUGAAUUUAGUUA,< 0.0001
15,UCCUGCUACAGGUUGCAUUGUAUUUAGUUA,0.00597 ± 0.0023
16,UCCUGGAUGUCGAUGCAAAGUAUUUUGUUA,< 0.0001
17,UCCUCGUACAGCUUGGAUAGUAUUUAGUUA,0.0441 ± 0.0092
18,UCCUGGAUGAGCUUGCAUAGUACUUUAGUUA,0.00806 ± 0.003
19,UCCUGGAUGUCGAUGCAUAGUACUUAGUUA,0.00454 ± 0.0029
20,UCCUGGAAGUCCUUGCAUAGUAUUUAGAAA,0.00315 ± 0.0023

row,Sequence,pre-steady-state target cleavage rate
1,UCCUGGAACACCUUGCAAAGUAUUUAGUUA,0.00814 ± 0.0031
2,UCCUCGUACAGCUUCCAUAGUAUUUAGUUA,0.00339 ± 0.0014
3,UCCUCCUACAGCUUGCUUAGUAUUUUCAAA,0.00322 ± 0.003
4,UCCUGCUACUCCUUGCAUAGUAUUUAGUAA,0.00443 ± 0.003
5,UCCUGCUUGAGCUUGCAUAGUAUUUAGUAA,0.00772 ± 0.0023
6,UCCUGGAACAGCUUGGAUAGUAUUUAGUAA,0.00371 ± 0.002
7,UCCUCCUACAGCUUGCAUAGUAUUAAGUUA,0.00589 ± 0.0029
8,UCCUGGAUGAGCUUGCCUAGUAUUUAGUUA,0.00623 ± 0.0037
9,UCCUCCUACAGCUUGCAUAGUAUUUUGUAA,0.0056 ± 0.003
10,UCCUCGUACAGCUUGCAUACUAUUUAGUUA,0.0224 ± 0.0069
11,UCCUCCUACAGCUUGCAUAGUAUUUUCUAA,0.00565 ± 0.0036
12,UCCUGGAACAGGUUGGAUAGUAUUUAGUUA,0.00375 ± 0.0014
13,UCCUGGAACCGCUUGCAUAGUAUUUAGUUA,0.0172 ± 0.0054
14,UCCUGGAAGAGCUUCCAUAGUAUUUAGUUA,0.00329 ± 0.0011
15,UCCUGCUACUCCUUGCAUAGUAUUUAGUUA,0.0106 ± 0.004
16,UCCUGGAACAGCUUGCCAUAGUAUUUAGUUA,0.0042 ± 0.0019
17,UCCUGGAUGAGCUUGCAUUGUAUUUAGUUA,0.00376 ± 0.0029
18,UCCUGGAACAGCUUGCAUACUAAUUAGUUA,0.00305 ± 0.0029
19,UCCUGCUACAGCUUGGAUUGUAUUUAGUUA,0.00362 ± 0.002
20,UCCUGGUACAGCUCGCAUAGUAUUUAGUUA,0.00967 ± 0.0034
